Laboratory results reported in PMC6925144, “A prospective compound screening contest identified broader inhibitors for Sirtuin 1” (Scientific Reports, 2019).

What follows are compounds tested against NAD-dependent deacetylase Sirtuin 1 (human, UniProt Q96EB6) (assay: primary screen, percent inhibition; higher = more effect of the substance). Settings: 10 µM.
Design: mean of n = 4
Description: Note that the inhibitory assay was conducted with NAD+.

Chain of NAD-dependent deacetylase Sirtuin 1 (Q96EB6 2-747 limits assumed): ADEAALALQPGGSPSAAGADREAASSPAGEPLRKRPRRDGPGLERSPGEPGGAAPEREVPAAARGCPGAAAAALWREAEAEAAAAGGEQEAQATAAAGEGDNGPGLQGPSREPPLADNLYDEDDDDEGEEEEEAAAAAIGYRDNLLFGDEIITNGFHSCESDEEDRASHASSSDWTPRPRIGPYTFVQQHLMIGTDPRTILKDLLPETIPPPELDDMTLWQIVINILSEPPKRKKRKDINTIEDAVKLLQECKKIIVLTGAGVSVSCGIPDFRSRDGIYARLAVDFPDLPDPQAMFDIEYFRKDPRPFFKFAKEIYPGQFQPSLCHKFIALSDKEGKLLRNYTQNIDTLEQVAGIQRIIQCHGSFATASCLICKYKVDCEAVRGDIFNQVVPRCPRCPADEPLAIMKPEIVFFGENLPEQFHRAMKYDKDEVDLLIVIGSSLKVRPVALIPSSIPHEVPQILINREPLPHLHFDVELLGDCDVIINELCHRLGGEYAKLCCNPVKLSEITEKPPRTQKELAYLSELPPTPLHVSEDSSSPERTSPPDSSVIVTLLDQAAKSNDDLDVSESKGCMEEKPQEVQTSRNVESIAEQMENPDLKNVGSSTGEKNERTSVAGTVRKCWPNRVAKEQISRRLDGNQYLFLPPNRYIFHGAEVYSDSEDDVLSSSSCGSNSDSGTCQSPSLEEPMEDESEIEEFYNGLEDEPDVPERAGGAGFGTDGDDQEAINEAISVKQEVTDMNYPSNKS

| SMILES | TSA(with NAD+) / Inhibitory assay (Promega kit) / Mean (%) | TSA(without NAD+) / Inhibitory assay (Promega kit) / Mean (%) |
| --- | --- | --- |
| COc1ccc2cc(/C=C/C(=O)Nc3ccc(C(N)=O)cc3)ccc2c1 | 19.8 |  |
| CCn1c2ccccc2c2cc(NC(=O)C(C)OC(=O)c3cccc(S(=O)(=O)Nc4ccc(Cl)cc4)c3)ccc21 (centres unmarked) |  | 23.9 |
| O=C1NC(=S)NC(=O)C1=Cc1cn(-c2ccccc2)nc1-c1cc2ccccc2o1 | 57.2 |  |
| Cc1sc2nc(CSc3ccccc3)nc(N3CCC(C(N)=O)CC3)c2c1C |  | -36.8 |
| Cc1nc(-c2ccc(CCNC(=O)c3ccc(NC(=O)c4cccs4)cc3)s2)cs1 |  | 27 |
| Cc1ccc(C(=O)Nc2ccc(NC(=O)NCC3CCCO3)cc2)cn1 (centres unmarked) |  | -1.1 |
| COc1ccc(N(C)S(=O)(=O)c2cccc(C(=O)Nc3ccc(Cl)cc3)c2)cc1 | 17.6 |  |
| Cc1cc(F)ccc1N1CCCC(Nc2ccc3nnnn3n2)C1 (centres unmarked) |  | 6.7 |
